Bioassay records as filed in PubChem BioAssay.
Sampled rows, rich in hits. Any-hit rate of the full collection: about 3.6%.
NPSR antagonist – qHTS Assay for Antagonists of the Neuropeptide S Receptor: cAMP Signal Transduction. Potency, µM (doses to about 38.3 µM), without a hit: at the top dose activity change, negative = inhibition, usual class: inhibitors. CHO-NPSR cells, cAMP TR-FRET, antagonist mode. Q6W5P4. 1% of 220,000 active; note: % is set by controls: 0 for no effect and ±100 for the full control effect; nearly all actives have a fitted effect of over 50% in size
Target sequence (Q6W5P4 whole entry, looked up): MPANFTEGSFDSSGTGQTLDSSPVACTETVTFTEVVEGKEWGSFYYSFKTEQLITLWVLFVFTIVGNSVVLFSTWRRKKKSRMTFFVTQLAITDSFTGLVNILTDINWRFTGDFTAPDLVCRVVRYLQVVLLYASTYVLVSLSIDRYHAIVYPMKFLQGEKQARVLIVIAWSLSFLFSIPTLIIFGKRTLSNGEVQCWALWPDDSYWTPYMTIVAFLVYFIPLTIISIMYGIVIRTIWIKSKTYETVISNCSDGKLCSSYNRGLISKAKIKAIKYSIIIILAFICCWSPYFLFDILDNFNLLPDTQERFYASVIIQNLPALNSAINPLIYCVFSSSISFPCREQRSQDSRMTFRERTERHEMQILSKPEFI
Sfp inh – qHTS Assay for Inhibitors of Bacillus subtilis Sfp phosphopantetheinyl transferase (PPTase); AID 1490, 2009; Biochemical Sfp PPTase activity, qHTS; Potency, µM, for inactives: largest response in the series, negative = inhibition, actives largely listed as inhibitors; 3.5% of 310,000 active;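 note: the enzyme is Sfp with the accession as filed and its product quenches rhodamine fluorescence; 0% = enzyme reaction without inhibitor and -100% = no enzyme wells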
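Compounds were incubated with enzyme (final 15 nM) for 15 min at room temperature before substrate addition started the reaction. Fluorescence at 525 nm excitation, 598 nm emission was recorded immediately and after 30 minutes.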
JMJD2E inh – qHTS Assay for Inhibitors of Human Jumonji Domain Containing 2E (JMJD2E) | Potency, µM (titrated, usually from 57.1 µM), inactives show at the highest dose activity change, negative = inhibition, actives largely listed as inhibitors | JMJD2E catalytic domain, FDH-coupled NADH fluorescence (FDH is formaldehyde dehydrogenase) | AID 2147, 2009 | 1.6% of 230,000 active; active = well fitted inhibition curve with a large enough effect, not every such curve was filed as active; inconclusive = small, poorly fitted or top-dose-only effect, or another doubt; inactive = no such curve, though single readings can be large or run the other way;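 note: 0% = wells with enzyme and -100% = buffer wells without enzyme; nearly all actives have a fitted effect of over 50% in size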
Target sequence (B2RXH2 1-337 limits assumed): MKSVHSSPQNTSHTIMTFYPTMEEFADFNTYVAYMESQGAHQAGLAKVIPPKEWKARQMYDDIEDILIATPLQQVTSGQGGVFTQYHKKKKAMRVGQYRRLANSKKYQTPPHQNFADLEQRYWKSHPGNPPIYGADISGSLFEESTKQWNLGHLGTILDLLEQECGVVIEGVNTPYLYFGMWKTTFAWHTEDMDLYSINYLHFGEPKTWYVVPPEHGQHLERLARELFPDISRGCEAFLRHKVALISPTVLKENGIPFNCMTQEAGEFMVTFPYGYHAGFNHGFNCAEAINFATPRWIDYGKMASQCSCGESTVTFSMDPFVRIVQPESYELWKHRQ
IMPase Li inh – qHTS Assay for Identifying the Cell-Membrane Permeable IMPase Inhibitors: Potentiation with Lithium. CHO-M1 cells, IP1 TR-FRET (IP-One), carbachol + lithium. Potency, µM (series often up to 59.4 µM), for the others: at the top dose activity, negative = IMPase inhibition, actives largely listed as inhibitors. 0.35% of 210,000 active;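 note: IP1 builds up when IMPase is blocked and the TR-FRET signal falls; plate controls were basal vehicle for no effect and high inhibitor control for full effect; nearly all actives have a fitted effect of over 50% in size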
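Concentration–response in CHO-M1 cells, lithium-potentiated; 30 min at 37C. IP1 detected by competitive TR-FRET after 10 min lysis at RT. Hill-fitted AC50.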
GCN5L2 inh – qHTS Assay for Inhibitors of GCN5L2; Histone acetyltransferase KAT2A (Homo sapiens), Q92830; GCN5L2 HAT assay, ThioGlo1 CoA-SH fluorescence; Potency, µM (doses to about 58.9 µM), for the others: at the highest dose activity change, negative = inhibition, most hits filed as inhibitors; 0.21% of 390,000 active; note: % is set by controls: 0 for no effect and ±100 for the full control effect
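Free CoA generated was detected with ThioGlo1 (50uM) fluorescence at Ex340nm/Em540nm, read immediately and after 20 min at room temperature. Enzyme, 20 nM in HEPES pH 7.5 buffer, saw compounds 15 min before adding 75uM H3(1-25) peptide and 70uM acetyl-CoA.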
Epigenetic reg – Quantitative High-Throughput Screen for Regulators of Epigenetic Control; murine LDR cells, GFP reporter derepression, 30 h; Potency, µM (highest dose often 53.9 µM), for the others: top-dose GFP activation, actives largely listed as activators; 0.2% of 280,000 active; note: % of control where 0% means no effect; nearly all actives have a fitted effect of over 60% in size
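Derepression of a silenced CMV-GFP reporter in murine LDR cells is scored by enumerating GFP-positive cells with a laser-scanning microplate cytometer after 30 hours of treatment at 37 C.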
Starred values were filed as active, the others as inactive; ! = not confirmed by another sample; [ ] = another dose, or the depositor's remark. Unless noted, calls come from the whole dose curve; as a rule, active = well fitted curve in the direction sought with a large enough effect; inconclusive = small, poorly fitted or top-dose-only effect, or another doubt; inactive = no such curve, though single readings can be large; an effect the other way counts as inactive or inconclusive. Potency is the fitted concentration of half-maximal effect.

Results for Cc1ccc(N2C(=O)CC(Sc3ccccc3C(=O)O)C2=O)cc1C (stereo unspecified) ?
NPSR antagonist: 10%; Sfp inh: 50µM*; JMJD2E inh: -12%; IMPase Li inh: 3%; GCN5L2 inh: 3%; Epigenetic reg: -4%

What do the screens show for `CCN(CC)CCOC(=O)c1ccc(NC(=O)Cn2ncc3c([nH]c4ccc(C)cc43)c2=O)cc1`?
GCN5L2 inh: 23%; Epigenetic reg: 0%

Results for O=C(CSCCSCC(=O)c1ccco1)c1ccco1 ?
NPSR antagonist: -1%[46.1 µM]; Sfp inh: 45µM*; JMJD2E inh: -19%; IMPase Li inh: 10%[38.3 µM]; GCN5L2 inh: inconclusive; Epigenetic reg: 0%

What do the screens show for `CN(C)C(=S)Nn1c(-c2ccccc2)nc2ccccc2c1=O`?
NPSR antagonist: 18%; Sfp inh: 9%; JMJD2E inh: -3%; IMPase Li inh: -6%; GCN5L2 inh: -2%; Epigenetic reg: -3%

Results for COc1ccc(CNc2ncnc3ccc(-c4ccc(N(C)C)cc4)cc23)c(OC)c1 ?
Sfp inh: inconclusive; IMPase Li inh: -5%; GCN5L2 inh: -20%

How did CC1(C)OCC(CSC2=C(SCC3COC(C)(C)O3)C(=O)c3ncccc3C2=O)O1 (stereo unspecified) do in these assays?
Sfp inh: 1.3µM*; JMJD2E inh: 1µM*; IMPase Li inh: 49%; Epigenetic reg: 14%

What do the screens show for `O=C1C[C@@H](O)[C@@H](O)[C@H]2[C@@H]3C(=O)N(c4cccc(Oc5ccccc5)c4)C(=O)[C@@H]3CC[C@H]12`?
Sfp inh: -8%; Epigenetic reg: 0%[10.1 µM]

What do the screens show for `S=C(NCc1ccc(Cl)cc1)Nc1ccc(Cl)cc1Cl`?
NPSR antagonist: -16%[46.1 µM]; Sfp inh: 5%; JMJD2E inh: -2%; IMPase Li inh: 8%; GCN5L2 inh: 12%; Epigenetic reg: 0%

How did COc1cc(/C=N/n2c(-c3cc(C)[nH]n3)n[nH]c2=S)cc(OC)c1OC do in these assays?
NPSR antagonist: 10%; Sfp inh: 32µM*; JMJD2E inh: -10%; GCN5L2 inh: -4%; Epigenetic reg: 3%

How did COc1cccc(-n2nnnc2S(C)(=O)=O)c1 do in these assays?
NPSR antagonist: 10µM*; Sfp inh: -27%; JMJD2E inh: 3%; IMPase Li inh: 28%[38.3 µM]; GCN5L2 inh: 0%; Epigenetic reg: -1%

Results for CC1CCN(c2ccc(/C=N\Nc3nncn3N)cc2[N+](=O)[O-])CC1 ?
NPSR antagonist: -5%; Sfp inh: 79µM*; JMJD2E inh: inconclusive; IMPase Li inh: 3%; GCN5L2 inh: -7%; Epigenetic reg: 2%

How did COc1ccc(-c2nc(-c3ccccc3)oc2NC(C)C)cc1 do in these assays?
Sfp inh: -22%; JMJD2E inh: 2%; IMPase Li inh: 8%; Epigenetic reg: -1%

Results for COc1ccc(CNCCC(c2ccccc2)c2ccc3c(c2)OCO3)cc1 (stereo unspecified) ?
NPSR antagonist: inconclusive; Sfp inh: 35µM*; JMJD2E inh: 1%; IMPase Li inh: 29%[38.3 µM]; GCN5L2 inh: 1%; Epigenetic reg: 2%

What do the screens show for `O=C(Cn1nnc2c(cnn2-c2ccc(F)cc2)c1=O)Nc1ccccc1C(F)(F)F`?
NPSR antagonist: 5%; Sfp inh: 3%; JMJD2E inh: inconclusive; IMPase Li inh: -15%; GCN5L2 inh: 13µM*; Epigenetic reg: 0%

What do the screens show for `COC(=O)C(C(=O)OC)[C@@H]1c2ccccc2[C@H]2C(=C[C@@H](C)[C@H]3C(=O)N(c4ccccc4)C(=O)[C@H]32)N1C(=O)OC`?
Sfp inh: -3%; JMJD2E inh: 9%[11.4 µM]; IMPase Li inh: 2%

How did C[C@H](NC(=O)[C@@H](N)Cc1ccc(O)cc1)C(=O)NCC(=O)N[C@H]1CSSC[C@@H](C(=O)O)NC(=O)[C@H](CO)NC(=O)[C@H]([C@@H](C)O)NC(=O)[C@H](Cc2ccccc2)NC(=O)[C@H]([C@@H](C)O)NC(=O)[C@H](CCCCN)NC(=O)[C@H](Cc2c[nH]c3ccccc23)NC(=O)[C@H](Cc2ccccc2)NC(=O)[C@H](Cc2ccccc2)NC(=O)[C@H](CC(N)=O)NC(=O)[C@H](CCCCN)NC1=O do in these assays?
Sfp inh: 1%; GCN5L2 inh: 37%

How did CCOC(=O)C1=c2s/c(=C\c3ccncc3)c(=O)n2C(N)=C(C(=O)OC)C1c1ccncc1 (stereo unspecified) do in these assays?
NPSR antagonist: -32%; Sfp inh: -14%; JMJD2E inh: 5%; IMPase Li inh: 11%; GCN5L2 inh: -9%; Epigenetic reg: 1%

Results for Cc1ccc2occ(C3N[C@H](C(=O)O)CS3)c(=O)c2c1 (stereo partly specified) ?
NPSR antagonist: -5%[46.1 µM]; Sfp inh: 50µM*; JMJD2E inh: inconclusive; IMPase Li inh: -7%[38.3 µM]; GCN5L2 inh: -29%; Epigenetic reg: 0%

Results for Sc1ccc2ccccc2c1CNCc1ccccc1 ?
IMPase Li inh: 3%

Results for COc1ccc(-c2nc(N3CCCCCC3)sc2C(=O)c2ccccc2)cc1 ?
NPSR antagonist: 5µM*; Sfp inh: -5%; JMJD2E inh: 6%; IMPase Li inh: 3%[38.3 µM]; GCN5L2 inh: -9%; Epigenetic reg: 0%

What do the screens show for `COc1ccc(Cn2c(SCc3ccc(C)cc3)nc3cc(OC)c(OC)cc3c2=N)cc1Cl`?
NPSR antagonist: inconclusive; Sfp inh: 4µM*; JMJD2E inh: -10%; IMPase Li inh: 30%[38.3 µM]; GCN5L2 inh: -15%; Epigenetic reg: -1%

What do the screens show for `Nc1nc(Nc2ccccc2)nc2ccccc12`?
NPSR antagonist: 22%[46.1 µM]; Sfp inh: -12%; JMJD2E inh: -14%; IMPase Li inh: -9%[38.3 µM]; GCN5L2 inh: -1%; Epigenetic reg: -1%

Results for CN(C)C1CCN(C(=O)c2ccc(-n3c(=O)c(=O)[nH]c4ccccc43)cc2)C1 (stereo unspecified) ?
Epigenetic reg: 0%

Results for Cc1cn(C2CC3OCC(NC(=O)C4CCCN4C(=O)OC(C)(C)C)C3O2)c(=O)[nH]c1=O (stereo unspecified) ?
Sfp inh: 25%

How did Cc1ccc(-n2nnnc2C(Cl)(Cl)c2nnnn2-c2ccc(C)cc2)cc1 do in these assays?
NPSR antagonist: 16%[46.1 µM]; Sfp inh: 3.2µM*; JMJD2E inh: 1%; IMPase Li inh: 10%[38.3 µM]; GCN5L2 inh: -7%; Epigenetic reg: -1%

How did Nc1ncnc2c1ncn2[C@@H]1O[C@H](COP(=O)(O)OP(=O)(O)O)[C@@H](O)[C@H]1O do in these assays?
Sfp inh: 50µM*!; JMJD2E inh: -2%; IMPase Li inh: inconclusive; GCN5L2 inh: 3%; Epigenetic reg: 0%

Results for CCS(=O)(=O)c1nc2ccccc2n1CC(=O)Nc1ccccc1C(=O)OC ?
GCN5L2 inh: -8%; Epigenetic reg: 2%

What do the screens show for `O=[N+]([O-])c1ccc(C(=S)N2CCN(c3ccc(F)cc3)CC2)cc1`?
NPSR antagonist: -12%; Sfp inh: 16µM*; JMJD2E inh: -13%; IMPase Li inh: 18%; GCN5L2 inh: -5%; Epigenetic reg: -1%
